Structures can show the parent of a compound that is named as a salt.

This note sets out measurements from the supplement of paper PMC9023506.

The experiment concerns Danio rerio larvae (5 dpf). Briefly: activity during first hour (no stimuli), difference vs DMSO (percentage points (treated minus DMSO)); higher = more of the behaviour than the DMSO vehicle control. As to conditions: 10 µM; exposure time: 3 h pre-incubation + 3 h imaging. On the procedure:
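5-dpf wild-type zebrafish larvae were imaged in 96-well plates. They were treated with 190 Tocris FDA-approved drugs at 10 µM (1 µl/ml DMSO) for 3 h before and 3 h during imaging at 28.5 °C, 48 larvae per drug. Automated image analysis gave % time moving and optomotor responses. Values are drug group mean minus DMSO vehicle mean (n=844), in percentage points, for 10 behaviours.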
On to `COc1ccc(C(CN(C)C)C2(O)CCCCC2)cc1` (configuration not stated) [Venlafaxine hydrochloride], for which the “activity during first hour” value is -22.5. Take `C=C1C[C@@H]2[C@H](CC[C@]3(C)C(=O)CC[C@@H]23)[C@@]2(C)C=CC(=O)C=C12` [Exemestane]: the “activity during first hour” value is -19.6.

For the compound `Cc1cccc([C@H](C)c2c[nH]cn2)c1C` [Dexmedetomidine hydrochloride], the “activity during first hour” value is -27.8.

On to `CC[C@@H](C(N)=O)N1CCCC1=O` [Levetiracetam], for which the “activity during first hour” value came to 7.99. Then `C=CCN1C[C@H](C(=O)N(CCCN(C)C)C(=O)NCC)C[C@@H]2c3cccc4[nH]cc(c34)C[C@H]21` [Cabergoline], with -9.57; and `O=c1[nH]c2ccccc2n1C1CCN(CCCC(c2ccc(F)cc2)c2ccc(F)cc2)CC1` [Pimozide], with -12.5. As for `CC(O)(CS(=O)(=O)c1ccc(F)cc1)C(=O)Nc1ccc(C#N)c(C(F)(F)F)c1` (configuration not stated) [Bicalutamide], the “activity during first hour” value amounted to 4.47. Regarding `N[C@@H]1C[C@H]1c1ccccc1` [Tranylcypromine hydrochloride], the “activity during first hour” value was -14.1. The same measure for `CC(C)C[C@H]1C(=O)N2CCC[C@H]2[C@]2(O)O[C@](NC(=O)[C@@H]3C=C4c5cccc6[nH]c(Br)c(c56)C[C@H]4N(C)C3)(C(C)C)C(=O)N12` [Bromocriptine mesylate]: 15.2. As to `CN1C[C@H](C(=O)N[C@]2(C)O[C@@]3(O)[C@@H]4CCCN4C(=O)[C@H](Cc4ccccc4)N3C2=O)C[C@@H]2c3cccc4[nH]cc(c34)C[C@H]21` [Dihydroergotamine mesylate], the “activity during first hour” value amounted to 4.7. As to `CCN(C)C(=O)Oc1cccc([C@H](C)N(C)C)c1` [Rivastigmine tartrate], the “activity during first hour” value came to 6.97. Consider `COc1cc2c(cc1OC)C1CC(=O)C(CC(C)C)CN1CC2` (configuration not stated) [Tetrabenazine], for which the “activity during first hour” value was determined as 3.91.
